Data from the supplement of paper PMC10981050.
“And” between values parts separate entries of the source, which are not always exact repeats. Equal entries are not always repeated. Structures can show the parent of a compound that is named as a salt.

Columns and labels:
Experiment in all cases: cell viability relative to vehicle control; higher = less cytotoxic
Conditions in all cases: 10 µM
K562 = system: K562
In short: (§1)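 Each screen used CRISPR-edited mutant and wild-type clones from four leukaemia lines. Compounds were acoustically dispensed at a single 10 µM dose, and CellTiter-Glo luminescence was read after 48 h with the supernatant first removed. Viability was analysed in Genedata Screener and given as percent of the on-plate vehicle control.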

MARIMO = system: MARIMO
In short: as §1

MOLM14 = system: MOLM14
In short: as §1

OCI-AML2 = system: OCI-AML2
In short: as §1

Row | Compound | cell viability (K562; SRSF2 genotype: SRSF2 P95H/wt) | cell viability (K562; SRSF2 genotype: SRSF2 wt/wt) | cell viability (MARIMO; SRSF2 genotype: SRSF2 P95H/wt) | cell viability (MARIMO; SRSF2 genotype: SRSF2 wt/wt) | cell viability (MOLM14; SRSF2 genotype: SRSF2 P95H/wt) | cell viability (MOLM14; SRSF2 genotype: SRSF2 wt/wt) | cell viability (OCI-AML2; SRSF2 genotype: P95H/wt) | cell viability (OCI-AML2; SRSF2 genotype: wt/wt)
1 | NC(=O)c1cccc2cn(-c3ccc([C@@H]4CCCNC4)cc3)nc12 [MK-4827(Niraparib) tosylate] | 103% and 99.2% | 87.5% | 48.4% | 64.4% | 21.4% | 7.47% | 41.8% | 47.3%
2 | CC(C)c1cc2c(N3CCN(C4=NCC(C)(C)S4)CC3)ncnc2s1 [MI-3 (Menin-MLL Inhibitor)] | 75.8% and 67.2% | 67.3% | 75.4% | 55% | 72.2% | 72.3% | 40.6% | 45.1%
3 | CC12CCC(C1)C(C)(C)C2O (stereo not drawn) [Fenchyl Alcohol] | 105% and 94.5% | 91.5% | 89.9% | 100% | 96.4% | 96.6% | 91.5% | 89.1%
4 | Cc1ccnc2c1NC(=O)c1cccnc1N2C1CC1 [Nevirapine (Viramune)] | 101% and 89.6% | 95.5% | 93.3% | 99.3% | 89.9% | 0.15% | 91.6% | 104%
5 | Cc1ccc(Nc2nccc(N(C)c3ccc4c(C)n(C)nc4c3)n2)cc1S(N)(=O)=O [Pazopanib] | 84.1% and 94.1% | 85.8% | 96% | 104% | 69.4% | 83% | 73.8% | 71.2%
6 | O=C(NO)c1cccc(C(=O)NCCc2ccccc2)c1 | 91% and 97.1% | 101% | 91.9% | 86.8% | 89.6% | 94.3% | 90.7% | 93.3%
7 | CCC(=O)NC[C@@H]1C[C@H]1c1cccc2c1CCO2 [Tasimelteon] | 92.1% and 87.6% | 84.4% | 92.1% | 101% | 89% | 93.1% | 88% | 99.3%
8 | C[C@H]1CN(C[C@H](Cc2ccccc2)C(=O)NCC(=O)O)CC[C@@]1(C)c1cccc(O)c1 [Alvimopan dihydrate] | 110% and 102% | 101% | 98.5% | 112% | 102% | 103% | 94.9% | 99.2%
9 | CC(=O)Cc1cc(=O)c2c(C)cc(O)c([C@@H]3O[C@H](CO)[C@@H](O)[C@H](O)[C@H]3O)c2o1 [Aloesin] | 101% and 97.6% | 102% | 102% | 104% | 109% | 101% | 105% | 105%
10 | CC1(C)CCC2(C(=O)O)C(O)CC3(C)C(=CCC4C5(C)CC(O)C(O)C(C)(CO)C5CCC43C)C2C1 (stereo not drawn) [Polygalacic acid] | 103% and 102% | 103% | 101% | 98.5% | 109% | 100% | 104% | 94.9%
11 | C=CCc1ccc(OC(C)=O)c(OC)c1 [Eugenyl acetate] | 85.8% and 88% | 86% | 89.7% | 90.4% | 93.2% | 90.1% | 91.1% | 91.6%
